Assay results taken from PubChem BioAssay (Tox21).
Unmarked numbers belong to inactive results. Records with an inconclusive call do not appear. Where a call stands in place of a potency, no number is given. Active and inactive are the calls of the source. Unless noted, calls follow the shape of the dose curve; as a rule, active = well fitted curve in the direction sought with a large enough effect in the repeat runs; inconclusive = weak or mixed curves; inactive = no such curve, though single readings can be large; an effect the other way counts as inactive or inconclusive.

Tests used:
[1] = qHTS assay to identify small molecule agonists of the estrogen receptor alpha (ER-alpha) signaling pathway in the presence of an antagonist - cell viability counter screen (AID 1259386);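 also: cells exposed to compounds for 22 h at 37 °C before the viability read; nearly all actives have a fitted effect of over 30% in size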; also: potency is read from the fitted curve at half-maximal effect
Outline: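 Viability counter screen using VM7Luc4E2 (full-length ER-alpha, four ERE-luciferase). The cells were treated with compounds alongside ICI-182,780 10.0nM for 22hr, and live-cell protease fluorescence was quantified with CellTiter-Fluor.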

[2] = biological target: Progesterone receptor (Homo sapiens) (UniProt P06401); assay: qHTS assay to identify small molecule agonists of the progesterone receptor (PR) signaling pathway (AID 1346784; calls by dose curve; also: nearly all actives have a fitted effect of over 30% in size)
Progesterone receptor (Homo sapiens), sequence (P06401 whole entry, looked up): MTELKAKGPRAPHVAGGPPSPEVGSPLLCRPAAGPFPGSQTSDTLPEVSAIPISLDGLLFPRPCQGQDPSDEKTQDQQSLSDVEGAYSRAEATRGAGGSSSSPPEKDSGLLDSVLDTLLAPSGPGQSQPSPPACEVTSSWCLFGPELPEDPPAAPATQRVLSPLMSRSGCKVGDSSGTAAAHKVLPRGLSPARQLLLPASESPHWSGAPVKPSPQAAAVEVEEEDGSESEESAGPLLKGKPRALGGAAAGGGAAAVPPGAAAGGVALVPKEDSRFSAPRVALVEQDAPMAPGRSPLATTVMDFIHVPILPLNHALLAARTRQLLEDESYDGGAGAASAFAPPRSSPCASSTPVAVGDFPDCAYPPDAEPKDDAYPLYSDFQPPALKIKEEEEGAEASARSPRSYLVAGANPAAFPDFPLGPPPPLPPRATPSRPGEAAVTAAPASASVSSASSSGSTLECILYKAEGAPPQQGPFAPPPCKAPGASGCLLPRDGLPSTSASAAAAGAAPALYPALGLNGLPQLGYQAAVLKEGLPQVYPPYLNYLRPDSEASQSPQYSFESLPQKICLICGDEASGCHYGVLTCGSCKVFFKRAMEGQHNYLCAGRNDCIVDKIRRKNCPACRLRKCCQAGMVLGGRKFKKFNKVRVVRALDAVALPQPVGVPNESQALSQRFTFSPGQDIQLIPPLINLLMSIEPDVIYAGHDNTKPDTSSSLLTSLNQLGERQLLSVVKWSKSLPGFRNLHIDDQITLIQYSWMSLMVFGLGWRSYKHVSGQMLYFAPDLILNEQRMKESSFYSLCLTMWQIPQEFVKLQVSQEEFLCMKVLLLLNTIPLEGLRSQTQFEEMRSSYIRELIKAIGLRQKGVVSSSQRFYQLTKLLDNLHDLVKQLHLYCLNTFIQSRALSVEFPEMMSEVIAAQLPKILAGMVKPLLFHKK
Outline: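 Cells (PR-UAS-bla HEK 293T, GripTite) were plated in assay medium containing 2% charcoal-stripped FBS and incubated 6 hr. Test compounds in DMSO were added for 16 hr at 37C. FRET substrate was then loaded for 2 hr at room temperature before fluorescence reading.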

[3] = biological target: Progesterone receptor (Homo sapiens) (UniProt P06401); assay: qHTS assay to identify small molecule antagonists of the progesterone receptor (PR) signaling pathway (AID 1346795; active = well fitted inhibition curve with a large enough effect in the signal ratio in the repeat runs, not every such curve was filed as active; the % refers to the signal ratio; also: potency is read from the fitted curve at half-maximal effect)
Outline: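 Antagonist mode: compounds tested against 1 nM (final) promegestone stimulation in HEK293T cells expressing PR-UAS-bla reporter, 16 hr at 37C, 5% CO2; beta-lactamase activity detected via B/G FRET substrate after 2 hr at room temperature.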

[4] = qHTS assay to identify small molecule antagonists of the progesterone receptor (PR) signaling pathway - cell viability counter screen (AID 1346798); also: series mostly up to about 92 µM; nearly all actives have a fitted effect of over 50% in size
Outline: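 Counter screen for cytotoxicity: viability of PR-UAS-bla HEK293T cells was measured with CellTiter-Glo luminescence following 16 hr compound exposure in the presence of R5020.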

[5] = qHTS assay to identify small molecule agonists of the progesterone receptor (PR) signaling pathway - cell viability counter screen (AID 1346799; calls by dose curve; also: nearly all actives have a fitted effect of over 45% in size)
Outline: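 Cells (PR-UAS-bla HEK293T) are plated at 3,000/well in 2% charcoal-stripped FBS medium, rested 6 hr, dosed and incubated 16 hr at 37C. CellTiter-Glo is then added and luminescence measured after 30 min at room temperature.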

[6] = qHTS assay to identify small molecule antagonists of the TGF-beta/Smad signaling pathway - cell viability counter screen (AID 1346824); also: nearly all actives have a fitted effect of over 50% in size
Outline: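 SBE-bla HEK 293T cells were plated overnight at 37 C, then given compounds in DMSO plus TGF-beta1 (added as 0.25 ng/mL solution) for 5 hr. After the bla read, CellTiter-Glo was added to the same wells and luminescence read after 30 min at room temperature.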

[7] = qHTS assay to identify small molecule agonists of the TGF-beta/Smad signaling pathway - cell viability counter screen (AID 1346829); also: top concentration of the series differs between compounds; nearly all actives have a fitted effect of over 45% in size
Outline: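 Here the cytotoxicity of library compounds is measured in SBE-bla HEK 293T cells treated for 5 hr, using CellTiter-Glo added to wells already read for the beta-lactamase reporter.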

[8] = qHTS assay to identify small molecule agonists of the TGF-beta/Smad signaling pathway (AID 1346859; active = well fitted activation curve with a large enough effect in the signal ratio in the repeat runs, not every such curve was filed as active; the % refers to the signal ratio; also: series mostly up to about 77 µM)
Outline: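 Reporter line: HEK 293T with stably integrated SBE-controlled beta-lactamase. Compound exposure lasts 5 hr at 37 C and 5% CO2; substrate loading follows for 2 hr at room temperature, with emission read at 460 and 530 nm.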

[9] = Human pregnane X receptor (PXR) small molecule agonists, qHTS cell viability counter screen (AID 1346977); also: nearly all actives have a fitted effect of over 50% in size
Outline: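 Cytotoxicity counter screen run in the same wells as the PXR luciferase assay, using PXR-Luc HepG2 cells in charcoal-stripped serum medium. Viability: CellTiter-Fluor fluorescence after 24hr compound treatment.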

[10] = Caspase-3/7 induction in HepG2 cells by small molecules, qHTS assay (AID 1346978); also: nearly all actives have a fitted effect of over 15% in size
Outline: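 Wild-type HepG2 cells (2,000/well) were settled 5 h at 37 C, 5% CO2, then exposed to compounds in DMSO for 17 h. Caspase-3/7 activity was read by luminescence 30 min after adding Caspase-Glo 3/7 reagent at room temperature.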

[11] = Caspase-3/7 induction in CHO-K1 cells by small molecules, qHTS cell viability counter screen (AID 1346979); also: nearly all actives have a fitted effect of over 35% in size
Outline: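 Cytotoxicity counter screen run in parallel with the caspase-3/7 assay: CHO-K1 cells, 16hr compound treatment at 37C, then CellTiter-Fluor for 1hr before fluorescence reading.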

[12] = Caspase-3/7 induction in CHO-K1 cells by small molecules, qHTS assay (AID 1346980); also: nearly all actives have a fitted effect of over 15% in size
Outline: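 Wild-type cells were seeded at 1,500 per well and settled 5 hr at 37 C, 5% CO2, then exposed to DMSO-dissolved compounds for 17 hr. Caspase-Glo 3/7 reagent was added, and luminescence was read after 30min at room temperature.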

[13] = Caspase-3/7 induction in HepG2 cells by small molecules, qHTS cell viability counter screen (AID 1346981); also: series mostly up to about 92 µM; nearly all actives have a fitted effect of over 30% in size
Outline: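 Viability determined by CellTiter-Fluor fluorescence in HepG2 wells also used for the luminescent Caspase-Glo 3/7 read. Compounds were present for 16 hr at 37 C, 5% CO2 before reagent addition.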

[14] = biological target: Nuclear receptor subfamily 1 group I member 2 (Homo sapiens) (UniProt O75469); assay: Human pregnane X receptor (PXR) small molecule agonists, qHTS assay (AID 1346982); also: nearly all actives have a fitted effect of over 35% in size; also: potency is read from the fitted curve at half-maximal effect
Nuclear receptor subfamily 1 group I member 2 (Homo sapiens), sequence (O75469 whole entry, looked up): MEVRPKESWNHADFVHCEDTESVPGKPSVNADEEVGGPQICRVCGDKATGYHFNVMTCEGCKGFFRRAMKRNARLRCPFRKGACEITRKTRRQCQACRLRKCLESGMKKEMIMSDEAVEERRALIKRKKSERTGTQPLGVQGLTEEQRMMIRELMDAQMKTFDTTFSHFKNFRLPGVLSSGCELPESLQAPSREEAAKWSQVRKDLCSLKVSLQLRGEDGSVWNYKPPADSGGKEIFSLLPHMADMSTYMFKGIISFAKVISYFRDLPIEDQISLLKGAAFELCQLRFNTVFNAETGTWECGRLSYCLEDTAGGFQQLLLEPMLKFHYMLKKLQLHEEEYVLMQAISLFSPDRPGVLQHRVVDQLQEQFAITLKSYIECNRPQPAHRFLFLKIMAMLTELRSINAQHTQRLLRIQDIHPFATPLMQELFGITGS
Outline: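 Compound-induced hPXR transactivation of a CYP3A4 luciferase reporter was scored in HepG2 PXR-Luc cells over 24 hr at 37 C, 5% CO2, by luminescence.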

[15] = biological target: Acetylcholinesterase (Homo sapiens) (UniProt P22303); assay: Acetylcholinesterase (AChE) small molecule antagonists: colormetric cell-based qHTS assay (AID 1347395; calls by dose curve; also: nearly all actives have a fitted effect of over 30% in size; also: potency is read from the fitted curve at half-maximal effect)
Acetylcholinesterase (Homo sapiens), sequence (P22303 whole entry, looked up): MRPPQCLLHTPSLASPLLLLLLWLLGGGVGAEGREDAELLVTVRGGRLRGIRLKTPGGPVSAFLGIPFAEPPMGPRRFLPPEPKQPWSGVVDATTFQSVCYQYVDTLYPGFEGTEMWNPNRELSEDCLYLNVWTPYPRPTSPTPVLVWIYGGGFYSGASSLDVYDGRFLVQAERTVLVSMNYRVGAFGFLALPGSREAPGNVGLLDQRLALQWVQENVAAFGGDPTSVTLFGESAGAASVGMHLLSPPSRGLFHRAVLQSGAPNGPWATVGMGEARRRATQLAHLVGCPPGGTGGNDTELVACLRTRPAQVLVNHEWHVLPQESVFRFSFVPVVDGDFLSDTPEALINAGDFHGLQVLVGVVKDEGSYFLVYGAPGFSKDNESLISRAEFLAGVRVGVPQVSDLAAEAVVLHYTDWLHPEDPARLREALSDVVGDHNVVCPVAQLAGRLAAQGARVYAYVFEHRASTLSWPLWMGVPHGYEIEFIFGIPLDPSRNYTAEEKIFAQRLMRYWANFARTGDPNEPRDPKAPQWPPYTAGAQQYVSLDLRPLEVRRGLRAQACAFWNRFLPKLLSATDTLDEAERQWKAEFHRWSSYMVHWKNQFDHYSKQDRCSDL
Outline: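 Cells (SH-SY5Y, 2,000 per well) are seeded and left overnight at 37 C. Compound is added for 30 min, then DTNB and acetylthiocholine for a further 90 min at 37 C before absorbance-based thiocholine detection.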

[16] = biological target: Thyrotropin-releasing hormone receptor (Homo sapiens) (UniProt P34981); assay: qHTS assay to identify small molecule antagonists of the thyrotropin-releasing hormone receptor (TRHR) signaling pathway (AID 1346877; active = well fitted inhibition curve with a large enough effect in the repeat runs, not every such curve was filed as active; also: series mostly up to about 51 µM)
Thyrotropin-releasing hormone receptor (Homo sapiens), sequence (P34981 whole entry, looked up): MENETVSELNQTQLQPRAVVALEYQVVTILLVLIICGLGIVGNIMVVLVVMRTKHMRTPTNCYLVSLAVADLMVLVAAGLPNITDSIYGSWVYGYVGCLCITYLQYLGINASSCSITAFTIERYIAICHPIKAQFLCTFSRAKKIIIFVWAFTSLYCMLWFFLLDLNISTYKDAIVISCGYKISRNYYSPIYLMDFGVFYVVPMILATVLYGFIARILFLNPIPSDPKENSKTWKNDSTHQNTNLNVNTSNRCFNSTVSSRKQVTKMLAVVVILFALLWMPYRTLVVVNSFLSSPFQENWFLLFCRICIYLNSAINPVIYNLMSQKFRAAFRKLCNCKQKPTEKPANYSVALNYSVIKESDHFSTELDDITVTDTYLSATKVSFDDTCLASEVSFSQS
Outline: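 Following an 18 h incubation at 37 °C and a 2 h calcium dye load, TRHR-HEK293 cells were exposed to compound (5 min, room temperature) and challenged with TRH, 1 nM final.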

[17] = biological target: Thyrotropin-releasing hormone receptor (Homo sapiens) (UniProt P34981); assay: qHTS assay to identify small molecule agonists of the thyrotropin-releasing hormone receptor (TRHR) signaling pathway (AID 1346891; calls by dose curve;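 also: HEK293 cells expressing TRHR with calcium dye readout; series mostly up to about 58 µM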)
Outline: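 Cells: TRHR-Hek293, seeded and incubated 18 h. Dye loading: 2 h at 37 °C. Compound added from DMSO stock by pin tool. Read-out: kinetic calcium fluorescence over 3 min.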

[18] = biological target: Nuclear receptor subfamily 1 group I member 2 (Rattus norvegicus) (UniProt Q9R1A7); assay: Rat pregnane X receptor (rPXR) activation by small molecules, qHTS assay (AID 1346983); conditions: rPXR luciferase reporter cells, One-Glo luminescence, 24 h; max activation: stronger effect = higher value; also: nearly all actives have a fitted effect of over 20% in size
Nuclear receptor subfamily 1 group I member 2 (Rattus norvegicus), sequence (Q9R1A7 whole entry, looked up): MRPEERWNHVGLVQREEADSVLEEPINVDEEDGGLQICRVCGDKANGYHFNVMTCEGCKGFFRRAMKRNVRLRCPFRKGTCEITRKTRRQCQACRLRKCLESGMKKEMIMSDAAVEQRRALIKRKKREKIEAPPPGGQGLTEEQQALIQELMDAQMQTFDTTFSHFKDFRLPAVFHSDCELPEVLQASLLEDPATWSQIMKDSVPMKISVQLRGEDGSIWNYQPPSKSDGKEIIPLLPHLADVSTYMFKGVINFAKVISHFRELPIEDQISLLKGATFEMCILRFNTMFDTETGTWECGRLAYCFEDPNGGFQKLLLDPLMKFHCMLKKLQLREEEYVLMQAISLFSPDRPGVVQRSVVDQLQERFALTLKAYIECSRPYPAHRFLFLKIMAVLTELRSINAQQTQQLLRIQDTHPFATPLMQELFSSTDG
Outline: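 Cell-based rPXR luciferase reporter assay, 2,000 cells per well, rested 5hr at 37 C before compound addition in DMSO, then 24 hr at 37 C. One-Glo reagent was added and luminescence read after 30 min at room temperature.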

[19] = biological target: Nuclear receptor subfamily 1 group I member 2 (Homo sapiens) (UniProt O75469); assay: CYP3A4 induction through human pregnane X receptor (PXR) by small molecules, qHTS assay (AID 1346984); also: nearly all actives have a fitted effect of over 40% in size
Outline: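 Readings come from a luciferase reporter: DPX-2 cells, which are HepG2 cotransfected with PXR and a CYP3A4-promoter construct, were exposed to test compounds for 24 h at 37C before One-Glo detection.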

[20] = biological target: Nuclear receptor subfamily 1 group I member 2 (Homo sapiens) (UniProt O75469); assay: Human pregnane X receptor (PXR) activation by small molecules, qHTS assay (AID 1346985); also: nearly all actives have a fitted effect of over 40% in size
Outline: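 DPX-2 cells (HepG2 co-transfected with a PXR response element and a CYP3A4-promoter luciferase construct) were seeded at 2,000 per well, rested 5 hr at 37C, then exposed to DMSO-dissolved compounds for 24 hr. Activation was read as luciferase luminescence.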

SMILES | Potency [1] | Potency [2] | Potency [3] | Potency [4] | Potency [5] | Potency [6] | outcome [7] | outcome [8] | Potency [9] | Potency [10] | Potency [11] | Potency [12] | Potency [13] | Potency [14] | Potency [15] | outcome [16] | outcome [17] | max activation [18] | Potency [19] | Potency [20]
O=C(Cc1ccccc1)OCc1ccccc1 | inactive | inactive | inactive | inactive | inactive | inactive | inactive | inactive | inactive | inactive | inactive | inactive | inactive | inactive | inactive |  |  |  |  | 
CCCCP(CCCC)CCCC | inactive | inactive | inactive | inactive | inactive | inactive | inactive | inactive |  | inactive | inactive | inactive | inactive | inactive | inactive | inactive | inactive |  |  | 
CCCSC(=O)N(CCC)CCC | inactive | inactive | inactive | inactive | inactive | inactive | inactive | inactive |  | inactive | inactive | inactive | inactive | inactive | inactive | inactive | inactive |  |  | 
Cc1cnc[nH]1 | inactive | inactive | inactive | inactive | inactive | inactive | inactive | inactive |  | inactive | inactive | inactive | inactive | inactive |  | inactive | inactive |  |  | 
CC(C)(C)NCC(O)c1cc(Cl)c(N)c(Cl)c1 (centres undefined) | 21.1 µM (active) | inactive | inactive | inactive | inactive | inactive | inactive | inactive |  | inactive | inactive | inactive |  | inactive | inactive |  |  | -2.23% | inactive | inactive
CC(C(O)c1ccccc1)N(C)C/C=C/c1ccccc1 (centres undefined) | inactive | inactive | inactive | inactive | inactive | inactive | inactive | inactive |  | inactive | inactive | inactive | inactive | inactive | inactive |  |  |  |  | 
ClCC(Cl)Cl | inactive | inactive | inactive | inactive | inactive | inactive | inactive | inactive | inactive | inactive | inactive | inactive | inactive | inactive | 36.8 µM (active) |  |  |  |  | 
O=P(O)(Oc1ccccc1)Oc1ccccc1 | inactive | inactive | inactive | inactive | inactive | inactive | inactive | inactive |  | inactive | inactive | inactive |  | inactive | inactive | inactive | inactive |  |  | 
O=C(Nc1ccccc1)c1ccccc1I | inactive | inactive | 54.5 µM (active) | inactive | inactive | inactive | inactive | inactive | inactive |  |  | inactive | inactive | 68.6 µM (active) | inactive | inactive | inactive |  |  | 
CC(=O)C(Cl)Cl | inactive | inactive | inactive | inactive | inactive | inactive | inactive | inactive | inactive | inactive | inactive | inactive | inactive | inactive | inactive |  |  |  |  | 
CC1CCC(=O)O1 (centres undefined) | inactive | inactive | inactive |  | inactive | inactive | inactive | inactive | inactive | inactive | inactive | inactive | inactive | inactive | inactive | inactive | inactive |  |  | 
CSc1ccc(C(=O)C(C)(C)N2CCOCC2)cc1 | inactive | inactive | 27.3 µM (active) | inactive |  | inactive | inactive | inactive | inactive | inactive | inactive | inactive | inactive |  | inactive | inactive | inactive |  |  | 
OCCSCSCCO | inactive | inactive | inactive | inactive | inactive |  | inactive | inactive | inactive | inactive | inactive | inactive | inactive | inactive | inactive | inactive | inactive |  |  | 
